The results in this text go back to PubChem BioAssay (Tox21).

The structures appear in SMILES notation. A number with no mark means an inactive call. Calls come from the whole dose curve; as a rule, active = well fitted activation curve with a large enough effect in the repeat runs; inconclusive = weak or mixed curves; inactive = flat fitted curve, though single readings scatter.
% is set by controls: 0 for no effect and ±100 for the full control effect.

The assay can be described thus: Caspase-3/7 induction in CHO-K1 cells by small molecules, qHTS assay (AID 1346980). Note: nearly all actives have a fitted effect of over 15% in size. The conditions noted are these: CHO-K1 caspase-3/7 induction, Caspase-Glo luminescence, 17 h; series mostly up to 92.4 µM; caspase-3/7 activation: at the top concentration. The method in brief:
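Luminescent Caspase-Glo 3/7 read (30min, room temperature) quantified apoptosis induction. Cells were wild-type CHO-K1, treated with compound for 17hr at 37 C and 5% CO2.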
(In general: In qHTS, concentration-response curves come from the screen itself.)
`Cc1nc2ccc(Cl)cc2[nH]1`: the “caspase-3/7 activation” value is -3.98%.
As for `CCOC(=O)c1ccc(N(C)C)cc1`, the “caspase-3/7 activation” value was -1.92%.
As for `C[Si](C)(C)O[Si](O)(O)O`, the “caspase-3/7 activation” value was -0.415%.
The figure for `CCC(C)SSC(C)CC` (centres undefined) is 1.64%.
Then `CC(C)(C)OC=O`, with 2.31%; and `CCNC(=O)C(C)OC(=O)Nc1ccccc1` (centres undefined), with 0.0057%; and `C=CCN(CC=C)CC=C`, with 0.548%.
The figure for `COc1cc2nc(N3CCN(C(=O)C4CCCO4)CC3)nc(N)c2cc1OC` (centres undefined) is -4.41% [at 42.5 µM].
Turning to `Cc1cc(=O)oc2cc(O[C@@H]3SC[C@@H](O)[C@H](O)[C@H]3O)ccc12`, the “caspase-3/7 activation” value is 0.216% [at 42.5 µM].
Regarding `COc1ccccc1N1CCN(CC(O)COc2cc(OC)c(OC)c(OC)c2)CC1` (centres undefined), the “caspase-3/7 activation” value is -0.248% [at 42.5 µM].
For the molecule `COC(=O)N/N=C/c1c[n+]([O-])c2ccccc2[n+]1[O-]`, the “caspase-3/7 activation” value is -0.88% [at 42.5 µM].
Then `COC(=O)c1cc(Cl)c(NC(C)=O)cc1OC`, with -0.086% [at 42.5 µM].
For the molecule `CC(=O)Nc1ccc(OCCOCCOc2ccc(NC(C)=O)cc2)cc1`, the “caspase-3/7 activation” value was 0.579% [at 42.5 µM].
In the case of `CC(O)CCCCn1c(=O)c2c(ncn2C)n(C)c1=O` (centres undefined), the “caspase-3/7 activation” value is 2.37% [at 42.5 µM].
`O=Cc1ccc(C(=O)O)cc1`: the “caspase-3/7 activation” value was 2.17%.
Take `O=S(=O)(O)c1cc(I)c(O)c2ncccc12`: the “caspase-3/7 activation” value is 0.859% [at 42.5 µM].
With `CC(C)(C)c1ccc(C(=O)CCCCl)cc1`, the “caspase-3/7 activation” value is -1.09% [at 42.5 µM].
For the molecule `CC(C)(C)C(=O)CC(=O)C(C)(C)C`, the “caspase-3/7 activation” value was 0.439%.
For the molecule `C=CC(=O)CC`, the “caspase-3/7 activation” value was 0.832%.
With `CCCCC(O)/C=C(C)/C=C/C=C/C(=O)N1CCCC1=O` (centres undefined), the “caspase-3/7 activation” value is 0.214% [at 42.5 µM].
Regarding `CCN1CCN(C(=O)N[C@@H](C(=O)N[C@@H]2C(=O)N3[C@@H]2SC(C)(C)[C@H]3C(=O)O)c2ccccc2)C(=O)C1=O`, the “caspase-3/7 activation” value was -1.23% [at 42.5 µM].
Take `COc1ccc2cc(CCC(C)=O)ccc2c1`: the “caspase-3/7 activation” value is -3.5% [at 42.5 µM].
`c1coc(Cn2cccc2)c1`: the “caspase-3/7 activation” value is 0.0403%.
In the case of `CCC(C)c1nccnc1OC` (centres undefined), the “caspase-3/7 activation” value was -1.22%.
